CYP2C9 activ = human CYP2C9 activators, primary screen, biochemical, luminescence. recombinant CYP2C9, luciferin-H conversion; active compounds read high; factor 1 = untreated enzyme, 0 = blocked. activation factor at 5 µM. 96,000 tested, 1.4% active. AID 1024, 2008;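 active means activation factor of 2 or more for CYP2C9 at a 5 µM dose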
CYP2C19 inh = blockers of cytochrome P450 2C19 activity – biochemical, luminescence, ADME assay, primary screen; AID 778, 2007; P33261; CYP2C19 Supersomes, luciferin-H EGE luminescence, 30 min; inhibition, % at 5 µM; 96,000 tested, 21% active;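 active means CYP2C19 inhibition above a set limit at 5 µM in the primary screen, cut at about 50% in these data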
Target sequence (P33261 whole entry, looked up): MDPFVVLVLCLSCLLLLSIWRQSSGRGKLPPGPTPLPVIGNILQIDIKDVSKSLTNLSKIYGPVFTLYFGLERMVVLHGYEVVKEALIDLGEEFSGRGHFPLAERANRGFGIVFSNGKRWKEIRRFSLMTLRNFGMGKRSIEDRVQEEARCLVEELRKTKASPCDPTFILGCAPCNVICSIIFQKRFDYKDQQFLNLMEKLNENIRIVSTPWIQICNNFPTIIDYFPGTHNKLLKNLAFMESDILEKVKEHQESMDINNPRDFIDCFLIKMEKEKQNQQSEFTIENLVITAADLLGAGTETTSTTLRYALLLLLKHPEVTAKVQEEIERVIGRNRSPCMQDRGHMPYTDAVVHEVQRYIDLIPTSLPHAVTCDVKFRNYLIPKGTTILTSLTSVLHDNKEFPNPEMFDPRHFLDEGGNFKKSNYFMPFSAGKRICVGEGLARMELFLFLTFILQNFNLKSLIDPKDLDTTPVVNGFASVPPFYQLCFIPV
PostGolgi yeast = phenotypic screen on post-Golgi transport, primary screen | AID 739, 2007 | post-Golgi transport phenotypic cell assay | inhibition, % at 10 µM | 98,000 tested, 0.9% active;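 further: yeast cells grown in 1536-well plates; yeast grown about 18 h at 30C before absorbance read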
CYP2C9 inhib = blockers of cytochrome P450 2C9 activity – biochemical, luminescence, ADME assay, primary screen | inhibition, % at 5 µM | CYP2C9 Supersomes, luciferin-H conversion | 96,000 tested, 20% active | P11712;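 active means blocking of liver enzyme CYP2C9 beyond about 50% at 5 µM, limit read from the data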
PostGolgi ctrl = growth inhibition of yeast control strain, primary screen, counter-screen for post-Golgi transport modulator project. AID 738, 2007. inhibition, % at 10 µM. efflux-deficient yeast background strain, growth absorbance A615, 16 h. 98,000 tested, 5% active
CYP2C19 activ = human CYP2C19 activators, primary screen, biochemical, luminescence; Cytochrome P450 2C19 (Homo sapiens), P33261; recombinant CYP2C19, luciferin-H EGE luminescence; active compounds read high; 0 = fully inhibited enzyme, 1 = untreated enzyme; activation factor at 5 µM; 96,000 tested, under 10 active; AID 1025, 2008;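 active means activation factor of at least 2 at 5 µM in the primary screen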
Each line names hits and unclear results; the compound was inactive in the other large screens. Sampled rows, rich in hits. Any-hit rate of the full collection: about 32%. Unless noted, no stated cut-off is given here; in the data, active means inhibition above about 30%; inactive means the rest.

O=C(CSc1ncccn1)NCc1ccc(F)cc1	none
COc1cc2c(cc1OC)C(c1ccc(N(C)C)cc1)CC(=O)N2 (centres undefined)	none
CCC(=O)OCc1cc2cccc(C)c2[nH]c1=O	CYP2C19 inh 53
COC(=O)c1ccc(-c2ccco2)n1Cc1nc(-c2ccc(OC)c(OC)c2)oc1C	none
CC(C)[C@H](NC(=O)Nc1ccc2c(c1)OCCO2)C(=O)O	none
Fc1ccc(-c2nnc(SCc3ncc(-c4ccccc4)o3)n2CC2CCCO2)cc1 (centres undefined)	none
N#C/C(=C(/O)c1ccco1)c1nc2ccccc2s1	none
CC(C)OC(=O)c1c(NC(=O)CCn2nnc3ccccc32)sc2c1CCCC2	CYP2C19 inh 57, CYP2C9 inhib 82
CCCN1C2=NCCN2c2ccccc21	none
CCCCCn1c2nc3ccccc3nc2c2c(=O)n(CC3CCCO3)c(C)nc21 (centres undefined)	CYP2C9 inhib 74 (no result: PostGolgi yeast, PostGolgi ctrl)
C=C(C)c1cccc(C(C)(C)NC(=O)N(Cc2ccccc2)Cc2ccco2)c1	CYP2C9 inhib 72
CC(C)(C)n1nnnc1C(c1cccc(C#N)c1)N1CCC(Cc2ccccc2)CC1 (centres undefined)	CYP2C19 inh 66, CYP2C9 inhib 83, PostGolgi ctrl 43
CCOC(=O)c1cc2c(s1)-c1ccccc1CC2	none
CC(=O)c1ccc(N2CCN(C(=S)Nc3ccccc3)CC2)cc1	none
Cc1cc(C)c(C#N)c(SCC(O)CS(=O)(=O)Cc2ccccc2)n1 (centres undefined)	CYP2C19 inh 97, CYP2C9 inhib 72
CCOC(=O)N1CCN(C(=O)CN2C(=O)CC(C)(C)S(=O)(=O)c3ccccc32)CC1	CYP2C19 inh 54.9
CSc1nc(N)nc(-c2cccs2)c1C#N	CYP2C19 inh 78, CYP2C9 inhib 58
CC(C)C12CN3CC(C(C)C)(CN(C1)C3c1ccccc1)C2O (centres undefined)	none
COc1ccc(-c2noc(CSc3nnc(Cc4ccccc4)n3-c3ccc(Cl)cc3)n2)cc1	CYP2C19 inh 87.0, CYP2C9 inhib 80.1
COC(=O)CSc1nnc(CNc2ccc(Cl)cc2)n1-c1ccccc1	CYP2C19 inh 54, PostGolgi yeast 63, PostGolgi ctrl 65
COc1ccc(NC(=O)CC2Oc3ccccc3NC2=O)cc1 (centres undefined)	none
Cc1ccc(C2CC(=O)Nc3cc4c(cc32)OCO4)o1 (centres undefined)	CYP2C19 inh 84.0
Cc1ccc(C)n1-n1c(C)nc2scc(-c3ccccc3)c2c1=O	CYP2C19 inh 72.3, CYP2C9 inhib 73.9
COc1ccc(N2CCN(CC(O)COc3ccc4c(c3)CCC4)CC2)cc1 (centres undefined)	CYP2C19 inh 58.5, PostGolgi ctrl 37.5
O=C(NCc1cccnc1)c1sc2cc(Cl)ccc2c1Cl	CYP2C19 inh 79
CCCCCCn1c(N2CCN(c3cccc(Cl)c3)CC2)nc2c1c(=O)[nH]c(=O)n2C	none
COc1cccc(OCC(O)CN2CCC(Cc3ccccc3)CC2)c1 (centres undefined)	none
Cc1ccc(CNC(=O)c2oc3ccc(S(=O)(=O)N4CCC5(CC4)OCCO5)cc3c2C)cc1	CYP2C9 inhib 65
COc1ccc(C)c(S(=O)(=O)Nc2ccc(OCC(=O)O)cc2)c1	none
O=C(O)C1CCCCN1S(=O)(=O)c1ccc(Cl)s1 (centres undefined)	none
COc1cc(CNc2cccc(F)c2)cc(Br)c1O	none
Nn1cnnc1N/N=C/c1cc(Br)cc(Br)c1O	none
O=C(c1ccccc1)N1CC(COc2ccccc2)OC(c2ccco2)O1 (centres undefined)	CYP2C19 inh 88
COc1cccc(S(=O)(=O)Nc2ccc(C(=O)NCc3ccco3)cc2)c1	CYP2C19 inh 61, CYP2C9 inhib 98
COc1ccc(C2C(C(=O)NCCN3CCOCC3)c3ccccc3C(=O)N2C2CCCCC2)cc1 (centres undefined)	none (no result: CYP2C9 activ, CYP2C19 inh, CYP2C9 inhib, CYP2C19 activ)
Cc1ccc([N+](=O)[O-])cc1NC(=O)CN1CCC(C)CC1	none
